PubChem BioAssay (NCATS)
Records with an inconclusive call do not appear. The source made the active and inactive calls. Unless noted, calls follow the shape of the dose curve; as a rule, active = well fitted curve in the direction sought with a large enough effect; inconclusive = small, poorly fitted or top-dose-only effect, or another doubt; inactive = no such curve, though single readings can be large; an effect the other way counts as inactive or inconclusive.

Tests used:
[1] = target: Ubiquitin carboxyl-terminal hydrolase 1 (Homo sapiens) (UniProt O94782); test: Inhibitors of USP1/UAF1: Pilot qHTS (AID 504865);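 also: rhodamine fluorescence freed from ubiquitin-rhodamine substrate followed over time; top concentration of the series differs between compounds; % is scaled to controls: 0 for no effect and ±100 for the full control effect; nearly all actives have a fitted effect of over 35% in size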
Ubiquitin carboxyl-terminal hydrolase 1 (Homo sapiens), sequence (O94782 whole entry, looked up): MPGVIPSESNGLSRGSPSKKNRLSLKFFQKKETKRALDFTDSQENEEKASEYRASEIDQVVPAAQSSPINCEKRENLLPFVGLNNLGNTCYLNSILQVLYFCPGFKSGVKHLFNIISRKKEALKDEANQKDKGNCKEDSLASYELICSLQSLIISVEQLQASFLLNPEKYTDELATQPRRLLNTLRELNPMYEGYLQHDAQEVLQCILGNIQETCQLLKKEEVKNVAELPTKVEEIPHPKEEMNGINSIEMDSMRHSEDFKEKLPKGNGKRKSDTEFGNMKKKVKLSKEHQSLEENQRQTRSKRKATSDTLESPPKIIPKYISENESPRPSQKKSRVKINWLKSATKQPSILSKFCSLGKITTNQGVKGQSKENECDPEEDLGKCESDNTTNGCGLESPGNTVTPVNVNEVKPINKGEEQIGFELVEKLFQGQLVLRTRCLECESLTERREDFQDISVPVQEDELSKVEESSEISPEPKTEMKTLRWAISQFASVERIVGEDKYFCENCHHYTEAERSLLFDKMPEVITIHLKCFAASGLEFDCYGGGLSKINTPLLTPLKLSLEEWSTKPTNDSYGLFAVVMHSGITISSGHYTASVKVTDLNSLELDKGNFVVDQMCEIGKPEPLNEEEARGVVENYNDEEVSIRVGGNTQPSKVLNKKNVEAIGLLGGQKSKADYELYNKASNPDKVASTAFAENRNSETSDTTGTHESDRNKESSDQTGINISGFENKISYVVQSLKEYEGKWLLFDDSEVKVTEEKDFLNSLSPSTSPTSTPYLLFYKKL
Method in brief: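 In 50mM HEPES pH 7.8 containing 0.5mM EDTA, 1mM TCEP, 0.1 mg/ml BSA and 0.01% Tween-20, 1nM USP1/UAF1 is exposed to compound for 15 min, then Ub-Rho (150nM final) is added and fluorescence is read over time.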

[2] = target: Luciferin 4-monooxygenase (Photinus pyralis) (UniProt P08659); test: Biochemical firefly luciferase enzyme assay for NPC (AID 624030);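 also: purified P. pyralis luciferase at 10 nM with luciferin and ATP substrate; 0% = DMSO and -100% = full luciferase inhibition by PTC124 control; nearly all actives have a fitted effect of over 70% in size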
Luciferin 4-monooxygenase (Photinus pyralis), sequence (P08659 whole entry, looked up): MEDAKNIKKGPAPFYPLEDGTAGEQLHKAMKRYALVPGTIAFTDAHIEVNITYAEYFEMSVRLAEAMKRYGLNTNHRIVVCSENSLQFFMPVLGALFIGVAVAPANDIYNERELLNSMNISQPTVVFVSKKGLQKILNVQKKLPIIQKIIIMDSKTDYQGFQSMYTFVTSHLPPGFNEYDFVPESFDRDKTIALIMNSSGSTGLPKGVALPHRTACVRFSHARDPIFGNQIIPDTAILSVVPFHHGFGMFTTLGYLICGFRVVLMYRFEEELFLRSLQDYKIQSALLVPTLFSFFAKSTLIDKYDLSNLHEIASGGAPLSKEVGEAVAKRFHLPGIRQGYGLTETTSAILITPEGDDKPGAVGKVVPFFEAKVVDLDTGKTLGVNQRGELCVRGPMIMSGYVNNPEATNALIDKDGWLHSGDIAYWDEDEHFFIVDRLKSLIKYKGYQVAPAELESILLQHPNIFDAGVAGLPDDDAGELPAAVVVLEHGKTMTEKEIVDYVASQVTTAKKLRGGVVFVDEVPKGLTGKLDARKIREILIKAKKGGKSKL
Method in brief: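 Counter-screen for direct inhibition of the luciferase enzyme by approved-drug library compounds, run at 10 nM enzyme in 50 mM Tris acetate (final). Luminescence was read within 5 min of enzyme-buffer addition and normalized to PTC124 versus DMSO (0%).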

[3] = system: AA1029; test: qHTS profiling for inhibitors of Plasmodium falciparum proliferation (AID 504749); also: nearly all actives have a fitted effect of over 60% in size; also: potency is read from the fitted curve at half-maximal effect; settings: P. falciparum in erythrocytes, SYBR Green DNA, 72 h; series mostly up to 28.7 µM
Method in brief: (§1)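 Fluorescence of SYBR Green-bound parasite DNA, read at 485/535 nm, served as the growth measure. Infected erythrocytes were cultured with compound 72 h; artemisinin (0.29 uM) and DMSO wells defined the normalization range.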

[4] = system: AS120; test: as above; settings: P. falciparum in erythrocytes, SYBR Green DNA, 72 h; series mostly up to 28.7 µM
Method in brief: as §1

[5] = system: ATS189; test: as above; settings: P. falciparum in erythrocytes, SYBR Green DNA, 72 h; series mostly up to 28.7 µM
Method in brief: as §1

[6] = system: ATS95; test: as above; settings: P. falciparum in erythrocytes, SYBR Green DNA, 72 h; series mostly up to 28.7 µM
Method in brief: as §1

[7] = system: CP238; test: as above; settings: P. falciparum in erythrocytes, SYBR Green DNA, 72 h; series mostly up to 28.7 µM
Method in brief: as §1

[8] = system: CP247; test: as above; settings: P. falciparum in erythrocytes, SYBR Green DNA, 72 h; series mostly up to 28.7 µM
Method in brief: as §1

[9] = system: CP262; test: as above; settings: P. falciparum in erythrocytes, SYBR Green DNA, 72 h; series mostly up to 28.7 µM
Method in brief: as §1

[10] = system: CP265; test: as above; settings: P. falciparum in erythrocytes, SYBR Green DNA, 72 h; series mostly up to 28.7 µM
Method in brief: as §1

[11] = system: CP286; test: as above; settings: P. falciparum in erythrocytes, SYBR Green DNA, 72 h; series mostly up to 28.7 µM
Method in brief: as §1

[12] = system: GB4; test: as above; settings: P. falciparum in erythrocytes, SYBR Green DNA, 72 h; series mostly up to 28.7 µM
Method in brief: as §1

[13] = system: PAD; test: as above; settings: P. falciparum in erythrocytes, SYBR Green DNA, 72 h; series mostly up to 28.7 µM
Method in brief: as §1

[14] = system: PC15; test: as above; settings: P. falciparum in erythrocytes, SYBR Green DNA, 72 h; series mostly up to 28.7 µM
Method in brief: as §1

[15] = system: TAB165; test: as above; settings: P. falciparum in erythrocytes, SYBR Green DNA, 72 h; series mostly up to 28.7 µM
Method in brief: as §1

[16] = qHTS drug screen for cell cycle checkpoint inhibitors in PARPi-resistant BRCA-mutant ovarian cancer cell lines. (AID 1963452; calls by dose curve; also: potency is read from the fitted curve at half-maximal effect); settings: PEO1/OlaR viability, CellTiter-Glo luminescence, 96 h; for Z-AUC: stronger effect = lower value
Method in brief: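 PEO1, PEO4 and PEO1/OlaR ovarian cancer cells, 600 per well, exposed 96 h at 37C to a dilution series. Viability read by CellTiter-Glo luminescence, normalized to DMSO and empty wells; activity summarized as Z-AUC.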

[17] = Cell Viability - LYMP2-004 (AID 966);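 also: cells exposed to compound for 24 h; plate controls were DMSO only for no effect and tetraoctylammonium bromide control for full effect; nearly all actives have a fitted effect of over 65% in size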
Method in brief: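 Viable-cell number estimated from ATP luminescence (CellTiter-Glo) in 2500 human lymphoblastoid cells/well after 24 hr at 37 C with compound. AC50 fitted to the standard Hill equation.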

[18] = target: Retinoic acid receptor RXR-alpha (Homo sapiens) (UniProt P19793); test: qHTS assay for small molecule agonists of retinoid X receptor alpha signaling (AID 588544; calls by dose curve;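 also: 0% = DMSO basal wells and 100% = reference agonist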)
Retinoic acid receptor RXR-alpha (Homo sapiens), sequence (P19793 whole entry, looked up): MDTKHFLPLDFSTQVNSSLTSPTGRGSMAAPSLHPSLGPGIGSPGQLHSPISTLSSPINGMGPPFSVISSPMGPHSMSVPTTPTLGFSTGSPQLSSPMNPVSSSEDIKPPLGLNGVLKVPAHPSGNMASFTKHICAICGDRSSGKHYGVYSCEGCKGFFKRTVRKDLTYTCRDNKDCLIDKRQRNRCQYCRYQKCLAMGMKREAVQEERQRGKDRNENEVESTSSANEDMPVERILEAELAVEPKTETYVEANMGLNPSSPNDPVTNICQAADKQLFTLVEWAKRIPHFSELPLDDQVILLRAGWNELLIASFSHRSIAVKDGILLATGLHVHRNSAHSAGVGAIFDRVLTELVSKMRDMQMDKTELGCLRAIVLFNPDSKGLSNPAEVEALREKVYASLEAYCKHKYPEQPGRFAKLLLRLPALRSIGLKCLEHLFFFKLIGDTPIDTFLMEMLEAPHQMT

[19] = Cell Viability - LYMP2-026 (AID 989);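 also: cells exposed to compound for 24 h at 37 °C; % is scaled to controls: 0 for no effect and ±100 for the full control effect; nearly all actives have a fitted effect of over 50% in size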
Method in brief: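 Acute toxicity screen in complete culture medium, with 24 hr compound exposure at 37 C. Viability read as cellular ATP via luciferase reaction, with tetraoctylammonium bromide (6.4pM to 92 uM) as positive control.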

[20] = Cell Viability - LYMP2-022 (AID 987);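 also: 0% = DMSO alone and full effect = tetraoctylammonium bromide at 92 µM; nearly all actives have a fitted effect of over 55% in size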
Method in brief: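 In this qHTS cytotoxicity screen, compound titrations were incubated 24 hr at 37 C with human lymphoblastoid cells in complete medium. Luciferase-based ATP luminescence provided the viability signal.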

[21] = measured here: PEO1 parental Z-AUC

CCC(=O)O[C@@H](OP(=O)(CCCCc1ccccc1)CC(=O)N1C[C@H](C2CCCCC2)C[C@H]1C(=O)O)C(C)C (stereo partly drawn)
inactive: Potency [1] | Potency [2] | Potency [3] | Potency [4] | Potency [5] | Potency [6] | Potency [7] | Potency [8] | Potency [9] | Potency [10] | Potency [11] | Potency [12] | Potency [13] | Potency [14] | Potency [15]

CC1CCC(C(C)C)C(OC(=O)c2ccccc2O)C1 (stereo not drawn)
inactive: Potency [1] | Potency [2] | Potency [3] | Potency [4] | Potency [5] | Potency [6] | Potency [7] | Potency [8] | Potency [9] | Potency [10] | Potency [11] | Potency [12] | Potency [13] | Potency [14] | Potency [15]

CC(C)NC(=O)C1CCC(n2c(NC(=O)c3ccc(F)cc3)nc3ccc(CN4CCC(C(C)(C)O)CC4)cc32)CC1 (stereo not drawn)
-1.17: Z-AUC [16, 21]
-1.3: Z-AUC ([16]; measured here: PEO4 Z-AUC)
active: Potency [16] 8.48 µM

Cc1cc(CC(C)CC(C)(C)C)n(O)c(=O)c1 (stereo not drawn)
active: Potency [3] 3.16 µM | Potency [4] 2.51 µM | Potency [5] 3.16 µM | Potency [6] 3.16 µM | Potency [7] 2.51 µM | Potency [8] 2.24 µM | Potency [9] 3.38 µM | Potency [10] 2.82 µM | Potency [11] 2.82 µM | Potency [12] 1.51 µM | Potency [13] 2.82 µM | Potency [14] 5.01 µM | Potency [15] 1.78 µM
inactive: Potency [2]

CC(C)CN(C[C@@H](OP(=O)(O)O)[C@H](Cc1ccccc1)NC(=O)O[C@@H]1CCOC1)S(=O)(=O)c1ccc(N)cc1
inactive: Potency [2] | Potency [3] | Potency [4] | Potency [5] | Potency [6] | Potency [7] | Potency [8] | Potency [9] | Potency [10] | Potency [11] | Potency [12] | Potency [13] | Potency [14] | Potency [15]

CO/N=C(/C(=O)N[C@@H]1C(=O)N2C(C(=O)O)=CCS[C@H]12)c1csc(N)n1
inactive: Potency [2] | Potency [3] | Potency [4] | Potency [5] | Potency [6] | Potency [7] | Potency [8] | Potency [9] | Potency [10] | Potency [11] | Potency [12] | Potency [13] | Potency [14] | Potency [15]

CCCCCCCCCCCCCCCC(=O)OCC(O)C1OC(=O)C(O)=C1O (stereo not drawn)
inactive: Potency [2]

CCC(C)n1ncn(-c2ccc(N3CCN(c4ccc(OCC5COC(Cn6cncn6)(c6ccc(Cl)cc6Cl)O5)cc4)CC3)cc2)c1=O (stereo not drawn)
active: Potency [11] 4.47 µM
-0.0223: Z-AUC ([16]; measured here: PEO4 Z-AUC)
inactive: Potency [1] | Potency [2] | Z-AUC [16] -0.487 | Potency [3] | Potency [4] | Potency [5] | Potency [6] | Potency [7] | Potency [8] | Potency [9] | Potency [10] | Potency [12] | Potency [13] | Potency [14] | Potency [15]
0.019: Z-AUC [16, 21]

O=C(Nc1ccc(-c2ccnc(Nc3ccc(N4CCOCC4)cc3)n2)cc1)[C@@H]1CCCN1
0.455: Z-AUC [16, 21]
inactive: Z-AUC [16] -0.466
0.0561: Z-AUC ([16]; measured here: PEO4 Z-AUC)

CNC(=O)c1ccccc1Nc1nc(Nc2ccc3c(c2OC)CCC[C@H](N2CCN(CCO)CC2)C3)ncc1Cl
-0.58: Z-AUC ([16]; measured here: PEO4 Z-AUC)
inactive: Z-AUC [16] -0.709
-0.531: Z-AUC [16, 21]

CN(C)CCCOc1ccc(-c2ccc3ncc4c(c3c2)n(C2CCOCC2)c(=O)n4C)cn1
active: Potency [16] 3.01 µM
-1.31: Z-AUC ([16]; measured here: PEO4 Z-AUC)
-1.35: Z-AUC [16, 21]

O[C@@H]([C@H](O)[C@@H](O)CBr)[C@@H](O)CBr
inactive: Potency [17] | outcome [18]

COc1ccc2nc(N)sc2c1
inactive: Potency [19]

Cc1ccc([N+](=O)[O-])c(C)c1
inactive: Potency [17] | outcome [18]

CO/N=C(/C(=O)N[C@@H]1C(=O)N2C(C(=O)OC(C)OC(C)=O)=C(COC(N)=O)CS[C@H]12)c1ccco1 (stereo partly drawn)
inactive: Potency [2]

O=C1c2ccccc2C(=O)C1c1ccc2ccccc2n1
inactive: outcome [18]

CCC(O)OC(O)CC (stereo not drawn)
inactive: Potency [20]

COc1c2ccoc2cc2oc(=O)ccc12
inactive: Potency [19]

CCCCCCCCCCCCCCC1CO1 (stereo not drawn)
inactive: Potency [20]

CC/C=C(\C(=O)N[C@H]1C(=O)N2C(C(=O)OCOC(=O)C(C)(C)C)=C(COC(N)=O)CS[C@H]12)c1csc(N)n1
inactive: Potency [2]

CCCN(CCC)C(=O)SCC
inactive: Potency [17] | Potency [19]

ClCCCl
inactive: Potency [17] | Potency [19]

CN1CC[C@H](CN2c3ccccc3Sc3ccccc32)C1
active: Potency [3] 5.01 µM | Potency [4] 12.6 µM | Potency [5] 11.2 µM | Potency [6] 12.6 µM | Potency [7] 8.91 µM | Potency [8] 7.94 µM | Potency [10] 11.2 µM | Potency [11] 12.6 µM | Potency [12] 13.5 µM | Potency [13] 8.91 µM | Potency [14] 11.2 µM | Potency [15] 12.6 µM
inactive: Potency [2] | Potency [9]

C/C=C\c1ccc(OC)cc1
inactive: Potency [20] | outcome [18] | Potency [2] | Potency [3] | Potency [4] | Potency [5] | Potency [6] | Potency [7] | Potency [8] | Potency [9] | Potency [10] | Potency [11] | Potency [12] | Potency [13] | Potency [14] | Potency [15]
